Test results reported in article PMC7862700, “An all-to-all approach to the identification of sequence-specific readers for epigenetic DNA modifications on cytosine”.

What was measured:
Experiment in all cases: DAPPL (digital affinity profiling via proximity ligation, sequencing); 10 mM Tris-HCl pH 7.5, 50 mM NaCl, 1 mM DTT, 4% glycerol, room temperature, 30 min; GST-TFs on glutathione beads, 16-mer random dsDNA library, 0.1% formaldehyde crosslink after washing; high values mean tight binding
FEV = molecular target: T1, FEV (Homo sapiens, UniProt Q99581 1-238); conditions: protein: recombinant; tags: N-terminal GST; dsDNA, one strand shown
T1 sequence: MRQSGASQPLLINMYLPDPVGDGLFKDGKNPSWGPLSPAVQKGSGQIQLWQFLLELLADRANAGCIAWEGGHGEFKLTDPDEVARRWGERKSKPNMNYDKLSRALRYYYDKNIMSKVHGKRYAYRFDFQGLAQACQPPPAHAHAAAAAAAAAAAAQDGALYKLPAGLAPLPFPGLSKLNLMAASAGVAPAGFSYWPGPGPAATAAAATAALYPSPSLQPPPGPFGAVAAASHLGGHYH
Summary of the method: (§1)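 GST fusions of human transcription factors were expressed in yeast and captured with glutathione beads. Once given DNA barcodes and pooled alongside a tag-only sample, they were incubated for 30 min at room temperature with 200 nmole of a random double-stranded 16-mer DNA library in Tris/NaCl/DTT/glycerol buffer, then washed, crosslinked (0.1% formaldehyde), proximity-ligated, PCR-amplified and sequenced on an Illumina NextSeq500. The binding signal of each hexamer is its read frequency for a factor divided by its frequency for the tag-only sample.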

ETV5 = ETV5 (Homo sapiens, UniProt P41161 1-510); conditions: protein: recombinant; tags: N-terminal GST; dsDNA, one strand shown
Summary of the method: as §1

HSF1 = HSF1 (Homo sapiens, UniProt Q00613 1-529); conditions: protein: recombinant; tags: N-terminal GST; chain copies: 3; dsDNA, one strand shown
Summary of the method: as §1

SPIC = molecular target: T2, SPIC (Homo sapiens, UniProt Q8N5J4 1-248); conditions: protein: recombinant; tags: N-terminal GST; dsDNA, one strand shown
T2 sequence: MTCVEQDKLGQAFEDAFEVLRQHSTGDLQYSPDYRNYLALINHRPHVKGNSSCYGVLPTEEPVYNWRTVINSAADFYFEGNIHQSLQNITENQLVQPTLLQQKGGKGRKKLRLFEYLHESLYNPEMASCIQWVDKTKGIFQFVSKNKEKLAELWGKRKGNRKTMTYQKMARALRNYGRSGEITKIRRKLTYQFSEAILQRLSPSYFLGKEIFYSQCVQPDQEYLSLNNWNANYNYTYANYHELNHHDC
Summary of the method: as §1

ELF4 = ELF4 (Homo sapiens, UniProt Q99607 1-663); conditions: protein: recombinant; tags: N-terminal GST; dsDNA, one strand shown
Summary of the method: as §1

ELK4 = molecular target: T3, ELK4 (Homo sapiens, UniProt P28324-2 1-405); conditions: protein: recombinant; tags: N-terminal GST; dsDNA, one strand shown
T3 sequence: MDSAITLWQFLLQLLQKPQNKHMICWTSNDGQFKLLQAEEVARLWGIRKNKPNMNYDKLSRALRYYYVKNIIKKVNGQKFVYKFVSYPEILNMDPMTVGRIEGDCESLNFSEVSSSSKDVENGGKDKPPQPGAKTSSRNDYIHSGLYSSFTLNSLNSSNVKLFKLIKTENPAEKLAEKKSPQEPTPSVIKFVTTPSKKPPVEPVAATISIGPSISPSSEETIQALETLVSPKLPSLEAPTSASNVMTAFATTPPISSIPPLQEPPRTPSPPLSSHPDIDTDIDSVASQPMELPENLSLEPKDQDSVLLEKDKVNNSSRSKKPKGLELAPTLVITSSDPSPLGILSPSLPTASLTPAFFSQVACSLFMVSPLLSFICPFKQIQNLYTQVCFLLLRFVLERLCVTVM
Summary of the method: as §1

ETV2 = molecular target: T4, ETV2 (Homo sapiens, UniProt O00321 1-342); conditions: protein: recombinant; tags: N-terminal GST; dsDNA, one strand shown
T4 sequence: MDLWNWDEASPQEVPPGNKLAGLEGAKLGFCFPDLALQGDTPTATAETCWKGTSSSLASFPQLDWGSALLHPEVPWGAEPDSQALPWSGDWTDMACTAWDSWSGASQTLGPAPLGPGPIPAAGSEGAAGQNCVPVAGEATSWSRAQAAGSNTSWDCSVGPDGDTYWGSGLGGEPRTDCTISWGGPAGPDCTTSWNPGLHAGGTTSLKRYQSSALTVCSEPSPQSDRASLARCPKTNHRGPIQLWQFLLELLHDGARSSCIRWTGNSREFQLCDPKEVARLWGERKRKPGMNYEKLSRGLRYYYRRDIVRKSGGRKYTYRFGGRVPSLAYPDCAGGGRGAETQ
Summary of the method: as §1

ELF3 = molecular target: T5, ELF3 (Homo sapiens, UniProt P78545 1-371); conditions: protein: recombinant; tags: N-terminal GST; dsDNA, one strand shown
T5 sequence: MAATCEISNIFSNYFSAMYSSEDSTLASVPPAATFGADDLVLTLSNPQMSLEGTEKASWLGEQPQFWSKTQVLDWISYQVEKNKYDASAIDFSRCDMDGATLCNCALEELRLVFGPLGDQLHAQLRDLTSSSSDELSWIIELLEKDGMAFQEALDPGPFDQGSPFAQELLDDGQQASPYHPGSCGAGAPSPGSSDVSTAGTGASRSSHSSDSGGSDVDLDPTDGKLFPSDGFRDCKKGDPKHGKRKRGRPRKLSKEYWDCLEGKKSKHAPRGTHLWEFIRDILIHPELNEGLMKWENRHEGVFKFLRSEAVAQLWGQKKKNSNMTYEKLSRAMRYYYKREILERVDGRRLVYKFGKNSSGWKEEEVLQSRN
Summary of the method: as §1

CRX = CRX (Homo sapiens, UniProt O43186 1-299); conditions: protein: recombinant; tags: N-terminal GST; dsDNA, one strand shown
Summary of the method: as §1

Chain of ETV5 (P41161 whole entry): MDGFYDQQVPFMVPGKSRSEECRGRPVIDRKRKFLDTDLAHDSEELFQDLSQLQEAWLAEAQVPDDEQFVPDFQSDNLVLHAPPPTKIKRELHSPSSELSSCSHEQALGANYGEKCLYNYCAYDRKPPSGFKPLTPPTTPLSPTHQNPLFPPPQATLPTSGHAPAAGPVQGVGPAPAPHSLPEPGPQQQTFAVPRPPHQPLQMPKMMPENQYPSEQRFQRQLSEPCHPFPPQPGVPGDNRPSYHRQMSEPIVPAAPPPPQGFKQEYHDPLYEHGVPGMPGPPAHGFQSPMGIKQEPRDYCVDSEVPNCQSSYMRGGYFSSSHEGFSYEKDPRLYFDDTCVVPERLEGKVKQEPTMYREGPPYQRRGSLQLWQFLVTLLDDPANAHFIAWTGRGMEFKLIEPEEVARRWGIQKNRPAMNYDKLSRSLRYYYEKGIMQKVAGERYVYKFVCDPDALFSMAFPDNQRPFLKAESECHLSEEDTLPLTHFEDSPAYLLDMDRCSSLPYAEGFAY
Chain of ELF4 (Q99607 whole entry): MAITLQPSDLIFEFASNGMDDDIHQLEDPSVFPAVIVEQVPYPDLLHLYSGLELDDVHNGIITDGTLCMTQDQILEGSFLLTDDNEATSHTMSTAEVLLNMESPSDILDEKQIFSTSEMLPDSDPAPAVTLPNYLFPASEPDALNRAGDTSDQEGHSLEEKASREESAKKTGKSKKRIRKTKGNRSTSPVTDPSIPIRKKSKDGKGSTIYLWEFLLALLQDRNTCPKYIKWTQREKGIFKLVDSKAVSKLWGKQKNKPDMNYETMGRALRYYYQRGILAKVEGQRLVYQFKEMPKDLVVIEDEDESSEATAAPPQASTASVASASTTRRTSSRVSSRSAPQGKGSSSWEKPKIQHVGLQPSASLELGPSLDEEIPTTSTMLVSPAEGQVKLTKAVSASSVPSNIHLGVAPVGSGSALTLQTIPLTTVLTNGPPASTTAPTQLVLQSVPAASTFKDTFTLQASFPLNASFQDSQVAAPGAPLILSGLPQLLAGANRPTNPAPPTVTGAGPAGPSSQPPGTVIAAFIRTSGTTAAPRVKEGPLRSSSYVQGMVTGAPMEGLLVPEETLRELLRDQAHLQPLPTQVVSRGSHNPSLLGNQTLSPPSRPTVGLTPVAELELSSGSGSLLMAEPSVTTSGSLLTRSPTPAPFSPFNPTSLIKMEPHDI
Chain of CRX (O43186 whole entry): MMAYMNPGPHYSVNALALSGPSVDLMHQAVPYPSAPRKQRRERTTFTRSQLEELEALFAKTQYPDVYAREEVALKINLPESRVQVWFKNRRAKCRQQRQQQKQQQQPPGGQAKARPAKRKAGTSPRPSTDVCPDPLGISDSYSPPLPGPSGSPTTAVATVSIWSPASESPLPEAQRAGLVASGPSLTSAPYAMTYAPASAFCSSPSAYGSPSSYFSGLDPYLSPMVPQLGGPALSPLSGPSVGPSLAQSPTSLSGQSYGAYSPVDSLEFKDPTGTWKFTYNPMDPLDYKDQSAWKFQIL
Chain of HSF1 (Q00613 whole entry): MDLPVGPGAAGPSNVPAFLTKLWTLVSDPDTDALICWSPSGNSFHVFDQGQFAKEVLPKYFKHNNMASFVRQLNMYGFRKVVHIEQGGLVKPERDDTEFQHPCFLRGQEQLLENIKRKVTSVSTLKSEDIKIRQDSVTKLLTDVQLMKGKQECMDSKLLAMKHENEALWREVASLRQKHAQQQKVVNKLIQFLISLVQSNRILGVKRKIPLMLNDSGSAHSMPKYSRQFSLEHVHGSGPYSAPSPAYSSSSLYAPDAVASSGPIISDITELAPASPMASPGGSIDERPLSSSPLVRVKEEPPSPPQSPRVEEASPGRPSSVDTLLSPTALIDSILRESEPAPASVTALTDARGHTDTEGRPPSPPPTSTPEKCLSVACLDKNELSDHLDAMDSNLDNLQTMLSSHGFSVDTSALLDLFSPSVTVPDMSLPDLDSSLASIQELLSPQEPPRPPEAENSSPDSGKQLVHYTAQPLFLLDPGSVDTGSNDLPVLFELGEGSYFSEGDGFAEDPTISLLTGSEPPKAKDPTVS

## TGTATG
FEV
  binding signal: 1.21 fold enrichment (6-mer frequency, TF over GST control)
ETV5
  binding signal: 1.28 fold enrichment (6-mer frequency, TF over GST control)
HSF1
  binding signal: 1.06 fold enrichment (6-mer frequency, TF over GST control)
SPIC
  binding signal: 1.09 fold enrichment (6-mer frequency, TF over GST control)
ELF4
  binding signal: 1.22 fold enrichment (6-mer frequency, TF over GST control)
ELK4
  binding signal: 1.34 fold enrichment (6-mer frequency, TF over GST control)
ETV2
  binding signal: 1.18 fold enrichment (6-mer frequency, TF over GST control)
ELF3
  binding signal: 1.19 fold enrichment (6-mer frequency, TF over GST control)
CRX
  binding signal: 1.04 fold enrichment (6-mer frequency, TF over GST control)
